Reference: PubChem BioAssay (NCI)
The panel holds about 79,000 compounds, 15% with a hit somewhere; the sample as a whole holds those more often. Unmarked numbers belong to inactive results. Calls of active or inactive are those of the source. Cut-off read from the data, not from the text of the source: active = growth inhibition above about 70%; inactive = the rest. *1 amine or outer side, *2 acyl side, *3 side chain or, on linkers, in order; H or OH if unused. Where a SMILES comes first, the peptide text is derived from it. Bridges are numbered along the chain shown (N, C = ends). [ ]: non-standard residue; d: D form. The star is where a group is joined. ξ: configuration not given here. ξOrn(4,5-diOH) = O=C(C(CC(O)C(O)N[*:3])N[*:1])[*:2]; ξhTyr(βξ-OH,γξ-OH) = NC(C(=O)O)C(O)C(O)c1ccc(O)cc1; ξPro(3ξ-OH,4ξ-Me) = CC1CNC(C(=O)O)C1O; X1 = CCCCC/C=C/C/C=C\CCCCCCCC(=O)*; Hyp = O=C(O)[CH]1C[CH](O)CN1

Experiments:
[1] = NCI Yeast Anticancer Drug Screen. Data for the rad50 strain (AID 155);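 note: 0% = growth of vehicle-only cultures of the same strain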; conditions: S. cerevisiae rad50 strain growth inhibition, hits give high values
In short: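 Relative growth inhibition (compound vs vehicle) was measured in yeast with a defined repair-gene alteration.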

[2] = NCI Yeast Anticancer Drug Screen. Data for the mec2-1 strain (AID 157); conditions: S. cerevisiae mec2-1 strain, hits give high values
In short: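 mec2-1 yeast strain, carrying an alteration in DNA damage repair or cell cycle control, was exposed to compounds; growth inhibition was measured relative to vehicle-treated controls.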

[3] = NCI Yeast Anticancer Drug Screen. Data for the sgs1 mgt1 strain (AID 161);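 note: 0% = growth of cultures given vehicle only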; conditions: S. cerevisiae sgs1 mgt1 strain, hits give high values
In short: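 This yeast growth screen uses a strain with defined DNA-repair lesions; compound-treated growth is compared with vehicle-treated growth.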

[4] = NCI Yeast Anticancer Drug Screen. Data for the cln2 rad14 strain (AID 165);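 note: 0% = growth equal to vehicle treated cultures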; conditions: S. cerevisiae cln2 rad14 strain, hits give high values
In short: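 Yeast carrying cln2 and rad14 alterations (cell cycle control and DNA damage repair) were exposed to compounds. Growth inhibition was measured against vehicle-treated controls.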

[5] = NCI Yeast Anticancer Drug Screen. Data for the bub3 strain (AID 167); conditions: S. cerevisiae bub3 mutant strain, hits give high values
In short: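 Screening used yeast with an engineered genetic alteration affecting cell cycle control. Compound-exposed cultures were compared with vehicle cultures, and reduced growth was taken as inhibition.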

[6] = NCI Yeast Anticancer Drug Screen. Data for the mlh1 rad18 strain (AID 175); conditions: S. cerevisiae mlh1 rad18 strain growth inhibition, hits give high values
In short: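 Growth inhibition of the yeast strain was measured after compound exposure and expressed relative to vehicle-treated controls. The strain carries defined defects in DNA damage repair.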

[7] = at 5.0 µM (retest, dose inferred, filed as 0.5)
[8] = at 50.0 µM (retest, dose inferred, filed as 5.0)

Structure (SMILES) | growth inhibition [1, 7] | growth inhibition [1, 8] | growth inhibition ([1]; at 50.0 µM) | growth inhibition [2, 7] | growth inhibition [2, 8] | growth inhibition ([2]; at 50.0 µM) | growth inhibition [3, 7] | growth inhibition [3, 8] | growth inhibition ([3]; at 50.0 µM) | growth inhibition [4, 7] | growth inhibition [4, 8] | growth inhibition ([4]; at 50.0 µM) | growth inhibition [5, 7] | growth inhibition [5, 8] | growth inhibition ([5]; at 50.0 µM) | growth inhibition [6, 7] | growth inhibition [6, 8] | growth inhibition ([6]; at 50.0 µM)
Cc1cc(SCC(=O)c2ccccc2)cc(C)[o+]1 | -4% | 82% (active) | 92% (active) | -5% | 80% (active) | 95.6% (active) | -7% | 44% | 56.4% | -6% | 1% | 17.6% | 0% | 86% (active) | 97.9% (active) | 1% | 69% | 95.4% (active)
C/C=C(\C)C(=O)OC1C2C(C)=CC(=O)C(O)C2(C)C2C3(O)OCC24C1OC(=O)C(O)C4C(C)C3O (configuration not stated) | -2% | 54% | 84.2% (active) | 15% | 30% | 72.5% (active) | 9% | 42% | 71.7% (active) | 8% | 67% | 78.5% (active) | -13% | 51% | 75.8% (active) | -33% | 66% | 34.5%
COc1cccc2c1C(=O)c1c(O)c3c(c(O)c1C2=O)C[C@@](O)(/C(C)=N/NS(C)(=O)=O)C[C@@H]3OC1CC(N)C(O)C(C)O1 (some centres not stated) | 42% | 94% (active) | 95.2% (active) | 18% | 80% (active) | 81.3% (active) | 12% | 77% (active) | 94.2% (active) | 15% | 52% | 70% (active) | 12% | 91% (active) | 90.5% (active) | 14% | 89% (active) | 91.6% (active)
CCC(c1ccc(OC)cc1)C(CC)c1ccc(O)c(CN(C)C)c1 (configuration not stated) | -2% | 39% | 60.1% | 0% | 38% | 27.1% | -4% | 86% (active) | 72.9% (active) | -1% | 41% | 38.3% | 4% | 50% | 49% | 3% | 84% (active) | 83.5% (active)
O=c1c2ccccc2sc2cccc(NCCCN3CCN(CCCNc4cccc5sc6ccccc6c(=O)c45)CC3)c12 | -1% | 4% | 28.4% | -2% | -3% | -10.7% | 4% | 13% | 3.3% | -3% | -6% | 46% | -2% | -5% | -9.1% | -3% | -65% | 0.6%
CCCOC(=O)C1CCCCC1C(=O)OCCC (configuration not stated) | 7% | -17% | 0.8% | -1% | -15% | 18.3% | -2% | 16% | -10.1% | -4% | 14% | 71.2% (active) | 1% | -2% | 5.3% | -7% | -4% | -12.7%
O=S(=O)(c1ccccc1)C1CN=NC1c1ccccc1 (configuration not stated) | 4% | 79% (active) | 84.2% (active) | -16% | 97% (active) | 97.7% (active) | -7% | 98% (active) | 73.6% (active) | -2% | 69% | 93.5% (active) | 6% | 98% (active) | 87.8% (active) | 30% | 97% (active) | 97% (active)
CCOC(=O)C(=Cn1c(=S)[nH]c2ccc([N+](=O)[O-])cc21)C(=O)OCC | 33% | 53% | -36.2% | 17% | 22% | -35.2% | 33% | 41% | 0.75% | 20% | 25% | 13.9% | 26% | 29% | -37.2% | 33% | 46% | -40.2%
COc1ccc(-c2nnc(C)nc2-c2ccc(OC)cc2)cc1 | 3% | -1% | 22.1% | -1% | 7% | 1.2% | 3% | 19% | 23.2% | -6% | -1% | 17.6% | 14% | 41% | 81.6% (active) | 0% | 2% | 13.2%
CCCCC/C=C/C/C=C\CCCCCCCC(=O)NC1CC(O)C(O)NC(=O)C2C(O)C(C)CN2C(=O)C(C(C)O)NC(=O)C(C(O)C(O)c2ccc(O)cc2)NC(=O)C2CC(O)CN2C(=O)C(C(C)O)NC1=O (stereo not drawn) (X1-[ξOrn(4,5-diOH)]T[Hyp][ξhTyr(βξ-OH,γξ-OH)]T[ξPro(3ξ-OH,4ξ-Me)]; lactam 1-C; configuration not given here) | 3% | 93% (active) | 89% (active) | 51% | 98% (active) | 90.8% (active) | 51% | 93% (active) | 90.3% (active) | 9% | 95% (active) | 83.8% (active) | 11% | 97% (active) | 89.9% (active) | 40% | 96% (active) | 88.6% (active)
CC(C)(C)OC(=O)N(CCCCNCc1ccc2ccccc2c1)CCCNCc1ccc2ccccc2c1 | 17% | 99% (active) | 91% (active) | 19% | 99% (active) | 92.6% (active) | -7% | 99% (active) | 76.5% (active) | 3% | 98% (active) | 89% (active) | 18% | 97% (active) | 90.5% (active) | 26% | 99% (active) | 91% (active)
CCOC(=O)/C(=C\c1ccc([N+](=O)[O-])cc1)C(C)=O | 46% | 99% (active) | 92.8% (active) | 39% | 99% (active) | 94.7% (active) | 25% | 98% (active) | 92.5% (active) | 17% | 98% (active) | 87.1% (active) | 40% | 99% (active) | 92.4% (active) | 30% | 99% (active) | 91.8% (active)
CNc1ccc(C(=O)NC(CCCCNC(=O)OCc2ccccc2)C(=O)OC)cc1 (configuration not stated) | -3% | -1% | 93.8% (active) | 1% | 10% | 95% (active) | -18% | -17% | 97.9% (active) | -5% | 2% | 58.1% | -4% | 0% | 95.6% (active) | 2% | -9% | 98.6% (active)
Cc1cc(Cl)c2cc(Cc3ccc(Br)cc3)ccc2n1 | -3% | 10% | 16.5% | -10% | 20% | 36% | 11% | 37% | 43.9% | 1% | -1% | 50.6% | 4% | 12% | 37.6% | 15% | 15% | 55.9%
O=C(CNc1ccc(Cl)cc1)Nn1c(-c2ccccc2)nc2ccccc2c1=O | 8% | 29% | 64.7% | -9% | 42% | 56.6% | 10% | 30% | 79% (active) | 11% | 32% | 45.2% | -7% | 31% | 62.1% | 4% | 51% | 81.3% (active)
O=c1ccc([N+](=O)[O-])c[nH]1.[Ag] | 98% (active) | 98% (active) | 99.5% (active) | 99% (active) | 99% (active) | 99.3% (active) | 99% (active) | 98% (active) | 99.1% (active) | 98% (active) | 100% (active) | 98.2% (active) | 98% (active) | 98% (active) | 98.3% (active) | 98% (active) | 97% (active) | 99% (active)
Oc1ccc(Cl)cc1Cc1cc(Cl)cc(Cc2cc(Cl)ccc2O)c1O | -1% | 97% (active) | 96% (active) | 1% | 98% (active) | 97.3% (active) | 4% | 98% (active) | 97.5% (active) | -12% | 95% (active) | 96.5% (active) | -17% | 98% (active) | 96.7% (active) | 14% | 97% (active) | 95.8% (active)
COc1ccc(Oc2c(OC)cc(NCCCCCNC(C)C)c3ncccc23)cc1 | 26% | 72% (active) | 91.9% (active) | 13% | 52% | 67.9% | 37% | 85% (active) | 93.7% (active) | 19% | 48% | 57.8% | 29% | 69% | 81% (active) | 19% | 52% | 89.8% (active)
Cc1nc(Nc2ccc(Cl)cc2)sc1C(=O)NNC(=O)C(=O)NN | 3% | 3% | 80.5% (active) | -19% | -8% | 59.5% | -13% | 9% | 61.8% | -31% | -10% | 64.5% | -26% | -5% | 41.1% | -45% | -32% | 69.5%
